Screens from PubChem BioAssay.
Rows were chosen to be rich in hits. Some 7.5% of all compounds tested hit in one or more screens of this group.
FLuc modulator – counter-screen for miR-21 project: firefly luciferase inhibitors or activators | Potency, µM (titrated, usually from 57.5 µM), actives largely listed as inhibitors | hit rate 6.9% among 360,000 | AID 588342 | P08659 | purified FLuc, Km substrates, luminescence inhibition; also: nearly all actives have a fitted effect of over 55% in size
Target sequence (P08659 whole entry, looked up): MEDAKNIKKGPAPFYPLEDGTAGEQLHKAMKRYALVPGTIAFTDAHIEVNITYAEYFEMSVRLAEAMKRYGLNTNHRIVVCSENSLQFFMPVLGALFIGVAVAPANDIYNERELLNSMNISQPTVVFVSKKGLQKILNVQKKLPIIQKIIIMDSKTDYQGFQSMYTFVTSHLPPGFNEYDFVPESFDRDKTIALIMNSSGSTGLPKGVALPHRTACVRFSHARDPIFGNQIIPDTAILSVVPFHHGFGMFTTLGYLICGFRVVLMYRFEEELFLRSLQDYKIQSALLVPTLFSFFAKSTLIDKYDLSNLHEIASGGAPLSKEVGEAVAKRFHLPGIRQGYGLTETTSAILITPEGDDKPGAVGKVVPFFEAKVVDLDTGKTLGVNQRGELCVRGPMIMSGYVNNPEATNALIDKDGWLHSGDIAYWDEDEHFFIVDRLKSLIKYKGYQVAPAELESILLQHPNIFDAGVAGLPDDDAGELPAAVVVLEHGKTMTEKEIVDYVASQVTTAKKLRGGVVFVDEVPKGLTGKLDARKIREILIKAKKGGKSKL
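Biochemical qHTS of compounds, final roughly 60 µM downward over six points, against 10 nM purified firefly luciferase using Km concentrations of substrates (10 uM D-luciferin, 10 uM ATP) in Tris acetate pH 7.5 buffer; luminescence output.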
NPC1 promoter act – activators of NPC1 promoter. Huh7 NPC1 promoter luciferase reporter, 24 h. Potency, µM (highest dose often 9.22 µM), most hits filed as activators. hit rate 2.4% among 320,000; also: nearly all actives have a fitted effect of over 60% in size
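Luminescence read-out of NPC1 promoter-driven luciferase in stably transfected Huh7 cells; compounds delivered in DMSO and left 24 h at 37C, 5% CO2, qHTS titration format.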
Rab9 promoter act – activators of Rab9 promoter. AID 485297. hit rate 2.8% among 320,000. Huh7 Rab9 promoter-luciferase reporter, luminescence, 24 h. Potency, µM (top dose mostly 9.22 µM), actives largely listed as activators; also: nearly all actives have a fitted effect of over 60% in size
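Huh7 cells stably carrying a Rab9 promoter-luciferase reporter, 1500 cells per well in OP-MEM I with 10% FBS, treated with compound 24 hours at 37C. Luciferase activity read by luminescence after 10 minutes with Amplite reagent.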
ELG1 genotox – genotoxicity induction in ELG1-luciferase HEK293T cells. hit rate 1.3% among 330,000. HEK293T ELG1-luciferase reporter, luminescence, 16 h. AID 504466. Potency, µM (doses to about 46 µM), usual class: activators; also: nearly all actives have a fitted effect of over 60% in size
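HEK293T cells expressing luciferase-tagged ELG1 were exposed to compound or DMSO vehicle for 16 hr at 37 °C and 5% CO2. Luciferase activity was then measured with ONE-Glo after 30 min at room temperature.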
SMN2 splice enh – increases expression of the SMN2 splice variant; hit rate 2.8% among 210,000; Potency, µM (series often up to 46.1 µM), hits mostly activators; HEK293 SMN2-luciferase splicing reporter, luminescence, 30-36 h; also: nearly all actives have a fitted effect of over 55% in size
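HEK293 cells carry an SMN2 minigene-luciferase reporter in which exon 7 inclusion puts luciferase in frame. Cells were seeded at 2000 cells/well, attached for 10-12 hours, then exposed to compounds for 30-36 hours at 37C before ONE-Glo luminescence.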
Large screens that a line does not name were inactive. Calls follow the shape of the dose curve; as a rule, active = well fitted curve in the direction sought with a large enough effect; inconclusive = small, poorly fitted or top-dose-only effect, or another doubt; inactive = no such curve, though single readings can be large; an effect the other way counts as inactive or inconclusive.

Cn1c2ccccc2c(=O)c2cc(C#CC3=CCCCC3)ccc21	FLuc modulator 6.7µM, NPC1 promoter act inconclusive, Rab9 promoter act inconclusive, ELG1 genotox inconclusive (no result: SMN2 splice enh)
COc1ccc(NCC(=O)N/N=C/c2ccc3c(c2)OCCO3)cc1	FLuc modulator 19µM, SMN2 splice enh inconclusive
COc1ccc(-c2cc(-c3cccs3)c(C#N)c(SCC(=O)NCc3ccco3)n2)cc1	FLuc modulator 12µM, ELG1 genotox inconclusive
COC(=O)C(C(=O)OC)[C@@H]1O[C@@]23COC=C[C@]2(C)[C@H]3c2ccccc21	none (no result: FLuc modulator, NPC1 promoter act, Rab9 promoter act, ELG1 genotox)
CCC(CO)N=CC1=C(O)CC(c2ccccc2)CC1=O (configuration not stated)	none (no result: SMN2 splice enh)
O=C(Nc1ccccc1F)c1ccc2ncsc2c1	FLuc modulator inconclusive, NPC1 promoter act 2.2µM, Rab9 promoter act 4µM (no result: SMN2 splice enh)
CCCCNC(=O)CN1C(=O)NC2(CCCc3ccccc32)C1=O (configuration not stated)	none
Cc1cc(OCC(=O)Nc2ccc3c(c2)OCCO3)ccc1Cl	FLuc modulator 19µM
O=C(c1cc2ncc(Br)cn2n1)N1CCN(C(=O)c2ccco2)CC1	none
C/C(=N\NC(=O)c1c[nH]c2ccccc12)c1ccc(C)s1	FLuc modulator inconclusive, NPC1 promoter act 3.16µM, Rab9 promoter act inconclusive, ELG1 genotox inconclusive (no result: SMN2 splice enh)
O=C(Cn1nc(C(F)(F)F)c2c1CCC2)N1CCN(c2ccccc2)CC1	none
O=C(COc1ccccc1Cl)Nc1ccc2c(c1)OCO2	FLuc modulator 3.4µM, NPC1 promoter act 2.8µM, Rab9 promoter act inconclusive, ELG1 genotox 3.5µM (no result: SMN2 splice enh)
COc1ccccc1Nc1nc2ccc(C)cc2cc1C#N	FLuc modulator 12µM
ClCc1nnc(-c2ccccc2)o1	none
CC(=O)c1ccc(OCc2cc(C(=O)N3CCCCCCC3)no2)cc1	FLuc modulator inconclusive (no result: SMN2 splice enh)
Cn1ccnc1SCC(=O)Nc1ccc2ccccc2c1	FLuc modulator 5.4µM, NPC1 promoter act 1.3µM, Rab9 promoter act 1.6µM, ELG1 genotox 1.3µM, SMN2 splice enh 6.3µM
C=CCNC(=O)c1ccc(OC2CCN(S(=O)(=O)N(C)C)CC2)cc1	FLuc modulator 16.9µM, Rab9 promoter act inconclusive (no result: SMN2 splice enh)
COc1ccc(CNC(=O)CCc2c(C)nn(-c3ccc(N4CCCCC4)nn3)c2C)c(OC)c1	none (no result: NPC1 promoter act, Rab9 promoter act, ELG1 genotox, SMN2 splice enh)
Cc1ccc(C(=O)COC(=O)c2cccs2)cc1	FLuc modulator 0.15µM, NPC1 promoter act 0.79µM, Rab9 promoter act 0.45µM, ELG1 genotox inconclusive, SMN2 splice enh inconclusive
CCc1ccc2nc(N3CCC(C(=O)NCCC(C)C)CC3)sc2c1	FLuc modulator 1.9µM (no result: NPC1 promoter act, Rab9 promoter act, ELG1 genotox)
CCOc1cc(/C=N/Nc2nc(N3CCCC3)nc(N3CCCC3)n2)ccc1O	none
Cn1c(-c2ccc(F)cc2)cnc1SCC(=O)N1CCCc2ccccc21	FLuc modulator inconclusive
CSCC[C@@H](C(=O)O)N(C)C	none (no result: FLuc modulator, NPC1 promoter act, Rab9 promoter act, ELG1 genotox)
COc1ccccc1-c1noc(-c2cccs2)n1	FLuc modulator 7.6µM, NPC1 promoter act 1.6µM, Rab9 promoter act 2.2µM, ELG1 genotox inconclusive, SMN2 splice enh 11µM
COc1cc2c(C#N)c(N3CCCCC3)nc(N)c2c(N)n1	FLuc modulator 4.8µM, ELG1 genotox inconclusive
CNc1nc(N)c([N+](=O)[O-])c(Nc2ccccc2OC)n1	none (no result: SMN2 splice enh)
C/C=C/Cn1cccc(C(=O)Nc2ccc(OC)cc2)c1=O	FLuc modulator 23.9µM, NPC1 promoter act inconclusive, Rab9 promoter act inconclusive
O=C1OCCN/C1=C\C(=O)c1ccc(Cl)cc1	FLuc modulator 24µM (no result: SMN2 splice enh)
Cc1csc(NC(=O)C(NC(=O)c2ccccc2F)C(C)C)n1 (configuration not stated)	none
COc1ccc([N+](=O)[O-])cc1NCc1ccccc1	ELG1 genotox inconclusive, SMN2 splice enh 32µM
COc1ccc(NC(=O)COC(=O)CCCOc2ccc(Cl)cc2Cl)cc1	FLuc modulator inconclusive
Cc1ccc(-c2onc3ccc(C(=O)/C=C/N(C)C)cc23)cc1	FLuc modulator 15.1µM (no result: SMN2 splice enh)
CCC(C)c1ccc(NC(=O)C2CC2)cc1 (configuration not stated)	FLuc modulator 15µM, ELG1 genotox inconclusive
